# Compounds with a hit are over-represented: about 27% of the library has one in this group of screens.
# CYP2C19 act: increases human CYP2C19 enzyme activity | recombinant CYP2C19, luciferin-H EGE luminescence; active compounds read high; 0 = fully inhibited enzyme, 1 = untreated enzyme | activation factor at 5 µM | AID 1025 | 96,000 tested, under 10 active;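 active means activation factor of at least 2 at 5 µM in the primary screen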
# Target sequence (P33261 whole entry, looked up): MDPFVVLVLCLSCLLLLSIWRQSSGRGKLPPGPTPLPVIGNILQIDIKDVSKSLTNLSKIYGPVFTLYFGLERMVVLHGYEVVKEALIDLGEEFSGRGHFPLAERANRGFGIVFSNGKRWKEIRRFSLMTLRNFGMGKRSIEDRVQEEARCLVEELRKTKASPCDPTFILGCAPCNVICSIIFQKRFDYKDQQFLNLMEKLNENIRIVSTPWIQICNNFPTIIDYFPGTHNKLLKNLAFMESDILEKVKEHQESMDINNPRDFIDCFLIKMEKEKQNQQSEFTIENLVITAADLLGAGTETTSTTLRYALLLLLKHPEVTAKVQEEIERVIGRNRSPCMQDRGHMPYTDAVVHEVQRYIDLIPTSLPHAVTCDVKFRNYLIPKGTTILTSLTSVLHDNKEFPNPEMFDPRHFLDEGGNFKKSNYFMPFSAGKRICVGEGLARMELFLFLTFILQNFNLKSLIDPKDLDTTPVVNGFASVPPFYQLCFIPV
# CYP2C9 activ: activators of human CYP2C9; P11712; recombinant CYP2C9, luciferin-H conversion, luminescence; active compounds read high; factor 1 = untreated enzyme, 0 = blocked; activation factor at 5 µM; 96,000 compounds, 1.4% hits; AID 1024;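 active means activation factor of 2 or more for CYP2C9 at a 5 µM dose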
# Cav3 T inh: blocks human Cav3.2 T-type calcium channel; B-score at 10 µM; Cav3.2-expressing cells, Fluo-4 calcium fluorescence FDSS; active compounds read low; 100,000 compounds, 4% hits; O95180;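 active means single-dose well whose peak fluorescence ratio is a statistical outlier from its plate by either plate-standardised score or position-corrected B-score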
# CYP2C19 inhib: inhibitors of human CYP2C19. inhibition, % at 5 µM. CYP2C19 Supersomes, luciferin-H EGE luminescence, 30 min. 96,000 compounds, 21% hits. P33261;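 active means CYP2C19 inhibition above a set limit at 5 µM in the primary screen, cut at about 50% in these data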
# CYP2C9 inhib: inhibitors of human CYP2C9. AID 777. P11712. 96,000 compounds, 20% hits. CYP2C9 Supersomes, luciferin-H conversion, luminescence. inhibition, % at 5 µM;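 active means blocking of liver enzyme CYP2C9 beyond about 50% at 5 µM, limit read from the data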
# Numbers stand for hits; n = inactive; x = not tested or not shown.
SMILES,CYP2C19 act,CYP2C9 activ,Cav3 T inh,CYP2C19 inhib,CYP2C9 inhib
CCc1ccc2[nH]c(=O)c(CN(Cc3ccc(OC)cc3)Cc3nnnn3CCOC)cc2c1,n,n,n,54.6,57.0
C=CCn1c(SCC(=O)NCCc2ccccc2)nnc1C(C)NC(=O)c1cccs1 (centres undefined),x,x,n,x,x
N#CCCn1cc(C(CC(=O)c2ccccc2)C(=O)O)c2ccccc21 (centres undefined),x,x,n,x,x
CCN(CC)S(=O)(=O)c1cc(NC(=O)COC(=O)CCc2nc3ccccc3s2)ccc1C,n,n,-4.8,n,n
CS(=O)(=O)N(Cc1ccccc1)c1ccc(C(=O)N2CCc3ccccc3C2)cc1,n,n,n,n,63
COc1ccc(C2C=C(c3ccc(C)cc3)Nc3ncnn32)cc1 (centres undefined),n,n,x,n,n
Cc1cccc(SCc2noc(C(=O)NC(C)C)c2C(=O)O)c1,n,n,n,n,55.2
COCCNC(=O)c1ccc2ccccc2n1,n,n,n,n,n
CC(C)CN1C(=O)c2ccc(C(=O)Nc3ccncc3)cc2C1=O,n,n,n,98,97
Cc1cccc(C(=O)O/N=C2/CC3CCC2(C)C3(C)C)c1 (centres undefined),x,x,n,x,x
O=C(Nc1nnc(-c2ccc3c(c2)CCCC3)o1)c1ccc(Cl)cc1Cl,n,n,-3.21,n,n
CCn1nc(C(=O)Nc2cccc(C(F)(F)F)c2)c(Cl)c1Cl,n,n,n,n,n
COc1ccc(N(CC(=O)Nc2ccc3c(c2)OCO3)S(=O)(=O)c2ccccc2)c(OC)c1,n,n,n,99,99
CCN(Cc1ccccc1)C(=O)c1ccccc1C,n,n,n,56,n
Cn1c(SCC(=O)Nc2nccs2)nnc1-c1ccco1,x,x,n,x,x
O=C1c2ccccc2CN1CCNS(=O)(=O)c1ccc(Cl)cc1,n,n,n,n,n
Cc1csc(NC(C)c2nc3cc(Cl)c(N4CCCCC4)cc3n2CCOCCO)n1 (centres undefined),x,x,n,x,x
Cc1ccc(-c2nc(NC(=O)CSc3nnnn3-c3ccccc3)ns2)cc1,n,n,n,n,n
Cc1cc(Cl)cc(Cl)c1OCC(=O)NCc1ccco1,n,n,n,n,n
Cc1ccc2nc3sc(-c4nnc(-c5ccccc5[N+](=O)[O-])o4)c(N)c3cc2c1,n,n,x,n,n
N#C/C(=C\c1ccc(Cl)cc1)c1nc2ncccc2[nH]1,n,n,x,n,60.7
CCOC(=O)c1cc2c(C)n(-c3ccc(N(C)C)cc3)c(C)c2cc(C(=O)OCC)c1=O,n,n,n,50,n
COC(=O)C1CCN(C(=O)c2ccc(SC)cc2OC)CC1,n,n,n,99,n
CCCCn1nnnc1NCc1ccc(N2CCCC2)cc1,n,n,n,n,71
COc1cccc(CN2CCN(C(=O)c3cccs3)CC2)c1OC,n,n,n,n,n
SMILES,CYP2C19 act,CYP2C9 activ,Cav3 T inh,CYP2C19 inhib,CYP2C9 inhib
CCN(CC)S(=O)(=O)c1ccc(S(=O)(=O)N(CC(=O)Nc2ccccc2)Cc2ccco2)cc1,x,x,n,x,x
CCOC(=O)C1C(=O)NC(c2ccccc2)=NC1c1ccc(Cl)cc1 (centres undefined),n,n,x,57,n
O=C(NCCNCCO)C1(C(F)(F)F)C/C(=C\CCO)CCCO1 (centres undefined),x,x,n,x,x
COC(=O)C1=C(N)c2ccccc2C1(C#N)c1ccccc1 (centres undefined),n,n,-9,n,n
C=CCn1c(C)cc(C(=O)CSc2nnc(-c3cccc(S(=O)(=O)N(CC)CC)c3)o2)c1C,n,n,n,87,89
Cc1nnc(SCC(=O)N2CCCCC2)n1CC1CCCO1 (centres undefined),x,x,n,x,x
CC(CN1CCCCC1)OC(=O)c1cc2ccccc2o1 (centres undefined),n,n,n,n,n
COc1cccc(SCc2noc(C(=O)NC(C)C)c2C(=O)O)c1,n,n,n,n,61.3
CCOC(=O)C1C(=O)NC(c2ccccc2)=NC1c1ccc(C(C)C)cc1 (centres undefined),n,n,n,n,n
O=C(O)Cn1c2c(c3ccccc31)CCCC2,n,n,n,n,n
CNC(=S)Nc1ccc(Nc2ccccc2)cc1,n,n,n,n,n
COC(=O)c1cc(NC(=O)CN2CCOCC2)cc(C(=O)OC)c1,n,n,n,n,n
CC1Oc2ccccc2N(CC(=O)N2CCCc3ccccc32)C1=O (centres undefined),n,n,n,n,n
CCc1nc2c3cnn(-c4cc(Cl)ccc4C)c3ncn2n1,n,n,n,85.4,n
O=C(C1COc2ccccc2O1)N1CCc2ccccc21 (centres undefined),n,n,n,91.5,n
CCOC(=O)C1CCN(C(=O)CN(Cc2ccccc2)S(C)(=O)=O)CC1,n,n,n,n,n
Cc1oc2c(C)c3oc(=O)c4c(c3cc2c1C)CCC4,n,n,n,80.5,n
COc1cc2c(cc1OC)C(c1ccccc1)N(C(=O)CCl)CC2 (centres undefined),n,n,n,n,n
C=C(C)c1sc(-c2ccc(Cl)cc2)nc1C,x,x,n,x,x
O=S(=O)(Nc1cnc2ccccc2c1)N1CCCCCC1,n,n,n,57,n
Cc1nn(-c2ccc3nnc(Br)n3n2)c(C)c1Br,n,n,n,n,n
CSc1nc(Oc2ccc(F)cc2F)cc(C(F)(F)F)n1,n,n,n,n,n
O=C(Nc1ccc(N2CCN(C(=O)c3cccs3)CC2)c(Cl)c1)c1ccco1,n,n,n,n,54
CCOC(=O)COc1ccc(S(=O)(=O)Nc2ccc(C)cc2)cc1,n,n,n,n,59.1
Cc1csc2c(=O)n3c(nc12)CCCCC3,n,n,n,n,n
SMILES,CYP2C19 act,CYP2C9 activ,Cav3 T inh,CYP2C19 inhib,CYP2C9 inhib
Cc1cc2n(n1)C(c1ccc3c(c1)OCO3)Nc1ccccc1-2 (centres undefined),n,n,n,88,70
O=C(Nc1ccc2c(c1)C(=O)N(CC1CCCO1)C2=O)c1cccc(Br)c1 (centres undefined),n,n,-2.66,n,n
CCNC(=S)NNC(=O)c1csc2c1CCCC2,n,n,n,n,n
Cc1cccc(C(=O)N/N=C/c2ccncc2)c1,n,n,n,64,n
CCOC(=O)N1CCC(N(CCOC)C(=O)Nc2ccc(Cl)cc2)CC1,n,n,x,n,n
CC(=O)c1ccc(N2CCN(C(=O)c3cc(-c4ccc5c(c4)OCO5)nc4ccccc34)CC2)cc1,n,n,x,n,62.5
COc1cccc(NC(=O)N[C@@H](Cc2ccccc2)C(=O)O)c1,n,n,n,n,n
CCOC(=O)C(CCCOc1ccc(C(C)CC)cc1)C(=O)OCC (centres undefined),n,n,n,n,71.3
COc1ccc(C2N(S(=O)(=O)c3ccc(C)cc3)CCN2S(=O)(=O)c2ccc(C)cc2)cc1,n,n,n,96,90
COc1cc(CCC(=O)N2CCN(c3ccc(N4CCOCC4)nn3)CC2)cc(OC)c1OC,n,n,x,n,n
N/C(=N\OC(=O)C1CCCCC1)c1cccnc1,n,n,n,n,n

# Assay outcomes (PubChem BioAssay)
